In PubChem BioAssay (NCATS):
Inconclusive results are not listed. Activity calls are given as the source filed them. The call rests on the fitted dose curve; in most records, active means well fitted curve in the direction sought with a large enough effect; inconclusive means small, poorly fitted or top-dose-only effect, or another doubt; inactive means no such curve, though single readings can be large; an effect the other way counts as inactive or inconclusive.

Key:
AA1029 = assay: qHTS profiling for inhibitors of Plasmodium falciparum proliferation (AID 504749); further: nearly all actives have a fitted effect of over 60% in size; settings: P. falciparum in erythrocytes, SYBR Green DNA, 72 h; series mostly up to 28.7 µM
Procedure, shortened: (§1)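 Parasite proliferation within erythrocytes, 72 h exposure. Endpoint: SYBR Green I fluorescence after overnight lysis at room temperature. Controls: 0.29 uM artemisinin, DMSO.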

AS120 = assay: as above; settings: P. falciparum in erythrocytes, SYBR Green DNA, 72 h; series mostly up to 28.7 µM
Procedure, shortened: as §1

ATS95 = assay: as above; settings: P. falciparum in erythrocytes, SYBR Green DNA, 72 h; series mostly up to 28.7 µM
Procedure, shortened: as §1

CP194 = assay: as above; settings: P. falciparum in erythrocytes, SYBR Green DNA, 72 h; series mostly up to 28.7 µM
Procedure, shortened: as §1

CP247 = assay: as above; settings: P. falciparum in erythrocytes, SYBR Green DNA, 72 h; series mostly up to 28.7 µM
Procedure, shortened: as §1

CP260 = assay: as above; settings: P. falciparum in erythrocytes, SYBR Green DNA, 72 h; series mostly up to 28.7 µM
Procedure, shortened: as §1

CP266 = assay: as above; settings: P. falciparum in erythrocytes, SYBR Green DNA, 72 h; series mostly up to 28.7 µM
Procedure, shortened: as §1

CP297 = assay: as above; settings: P. falciparum in erythrocytes, SYBR Green DNA, 72 h; series mostly up to 28.7 µM
Procedure, shortened: as §1

DFO2036 = assay: as above; settings: P. falciparum in erythrocytes, SYBR Green DNA, 72 h; series mostly up to 28.7 µM
Procedure, shortened: as §1

DIV14 = assay: as above; settings: P. falciparum in erythrocytes, SYBR Green DNA, 72 h; series mostly up to 28.7 µM
Procedure, shortened: as §1

GB4 = assay: as above; settings: P. falciparum in erythrocytes, SYBR Green DNA, 72 h; series mostly up to 28.7 µM
Procedure, shortened: as §1

P93_24 = assay: as above; settings: P. falciparum in erythrocytes, SYBR Green DNA, 72 h; series mostly up to 28.7 µM
Procedure, shortened: as §1

P94_40 = assay: as above; settings: P. falciparum in erythrocytes, SYBR Green DNA, 72 h; series mostly up to 28.7 µM
Procedure, shortened: as §1

SC27B = assay: as above; settings: P. falciparum in erythrocytes, SYBR Green DNA, 72 h; series mostly up to 28.7 µM
Procedure, shortened: as §1

TAB165 = assay: as above; settings: P. falciparum in erythrocytes, SYBR Green DNA, 72 h; series mostly up to 28.7 µM
Procedure, shortened: as §1

[1] = S16 Schwann cell viability assay (CellTiter-Glo assay) (AID 624031); further: nearly all actives have a fitted effect of over 70% in size
Procedure, shortened: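 This viability control uses native rat S16 Schwann cells grown in DMEM plus 10% FBS. After a 24 h compound treatment at 37 °C, CellTiter-Glo luminescence reports ATP content, scaled against DMSO-treated and cell-free wells.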

[2] = S16 Schwann cell PMP22 intronic element firefly luciferase assay (AID 624032); further: nearly all actives have a fitted effect of over 30% in size
Procedure, shortened: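 Rat S16 Schwann cells stably carrying a PMP22 intronic element-driven Fluc reporter were seeded overnight, then exposed to compounds for 24 h at 37 °C. Luminescence was normalized to PTC124 (positive control) and DMSO (0% activity).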

ICS = assay: qHTS profiling for inhibitors of Plasmodium falciparum proliferation (AID 504749); further: nearly all actives have a fitted effect of over 60% in size; settings: P. falciparum in erythrocytes, SYBR Green DNA, 72 h; series mostly up to 28.7 µM
Procedure, shortened: as §1

PAD = assay: as above; settings: P. falciparum in erythrocytes, SYBR Green DNA, 72 h; series mostly up to 28.7 µM
Procedure, shortened: as §1

PC26 = assay: as above; settings: P. falciparum in erythrocytes, SYBR Green DNA, 72 h; series mostly up to 28.7 µM
Procedure, shortened: as §1

Measured: Potency
Potency means the concentration at half of the fitted maximal effect.

Cc1cc(C)cc(C(=O)OC2CC3CCC(C2)N3C)c1 (centres undefined)
active: DIV14 7.57 µM
not listed: [1] | [2] | ICS | PAD | PC26
inactive: all other assays above

CCC/C=C/C=C/C(=O)OC1/C(=C/C(=O)OC)CC2CC(C(C)O)OC(=O)CC(O)CC3CC(OC(C)=O)C(C)(C)C(O)(CC4C/C(=C/C(=O)OC)CC(/C=C\C(C)(C)C1(O)O2)O4)O3 (centres undefined)
inactive: [1] | [2]
active: AA1029 1.78 µM | AS120 1 µM | ATS95 2.51 µM | CP247 2.82 µM | CP260 2.82 µM | CP297 1.69 µM | DFO2036 1.26 µM | DIV14 1.07 µM | GB4 1.51 µM | ICS 0.562 µM | P93_24 2.24 µM | P94_40 2.24 µM | PAD 1.78 µM | PC26 0.953 µM | SC27B 2.51 µM | TAB165 1.41 µM

CC1(C)[C@@H](C=C(Cl)Cl)[C@@H]1C(=O)OCc1c(F)c(F)cc(F)c1F
not listed: CP297 | [2]
inactive: all other assays above

C#CC1(O)C=CC2C3CCC4=CC(=O)CCC4C3CCC21CC (centres undefined)
active: [2] 6.42 µM | CP247 6.31 µM | DIV14 6.75 µM | PC26 6.75 µM
inactive: [1] | AS120

CC(C)=CC1C(C(=O)OCc2coc(Cc3ccccc3)c2)C1(C)C (centres undefined)
not listed: AS120 | SC27B | TAB165 | ICS
inactive: all other assays above

CCC(=O)OC1(c2ccccc2)CCN(C)CC1C (centres undefined)
active: CP297 12 µM | GB4 7.57 µM
inactive: [1] | [2] | CP266 | DIV14 | ICS | PAD

CC12CCC3C4CCC(=O)C(O)=C4CCC3C1CCC2OC(=O)CCC1CCCC1 (centres undefined)
not listed: ICS
inactive: all other assays above

CC1CC[C@@]2(NC1)OC1CC3C4CC[C@@H]5CC(O)CC[C@@]5(C)C4CC[C@]3(C)C1C2C (some centres undefined)
inactive: [1] | [2] | AA1029 | ATS95 | CP194 | CP266 | CP297 | DFO2036
active: ICS 10 µM

COC(=O)C1C(OC(=O)c2ccccc2)CC2CCC1N2C (centres undefined)
inactive: all assays above

CC(=O)Oc1ccc2c3c1OC1[C@@H](OC(C)=O)C=C[C@H]4[C@H](C2)N(C)CC[C@]314 (some centres undefined)
inactive: all assays above

CC(=O)[C@H]1CC[C@H]2C3CC[C@H]4C[C@H](O)CC[C@]4(C)C3CC[C@]12C (some centres undefined)
not listed: CP260
inactive: all other assays above

C#C[C@]1(O)CC[C@H]2[C@@H]3CCC4=CC(=O)CCC4(C)[C@H]3CCC21C (some centres undefined)
not listed: CP247 | CP297
inactive: all other assays above

CCN(CC)C(=O)N[C@@H]1C=C2c3cccc4[nH]cc(c34)C[C@H]2N(C)C1
inactive: [2] | CP266 | DFO2036
active: AS120 12.6 µM | DIV14 13.5 µM | GB4 8.49 µM | ICS 8.91 µM | P93_24 7.94 µM | P94_40 8.91 µM | PC26 12 µM | TAB165 12.6 µM

CN(C)C1C(=O)C(C(N)=O)C(=O)C2(O)C(=O)C3C(=O)c4c(O)cccc4C(C)(O)C3C(O)C12 (centres undefined)
active: ICS 2.82 µM
inactive: [1] | [2] | AS120 | CP194 | CP297 | PC26 | SC27B

CC(=O)O[C@H]1C[C@H](O[C@H]2[C@@H](O)CC(O[C@H]3[C@@H](O)C[C@H](O[C@H]4CC[C@@]5(C)[C@H](CC[C@@H]6[C@@H]5CC[C@]5(C)[C@@H](C7=CC(=O)OC7)CC[C@]65O)C4)O[C@@H]3C)O[C@@H]2C)O[C@H](C)[C@H]1O[C@@H]1O[C@H](CO)[C@@H](O)[C@H](O)[C@H]1O (some centres undefined)
not listed: DIV14 | [2] | PC26
inactive: all other assays above

NC(Cc1ccc(Oc2cc(I)c(O)c(I)c2)c(I)c1)C(=O)O (centres undefined)
not listed: CP247 | DFO2036 | P94_40
inactive: all other assays above

C=CC[C@]1(O)CCC2C3CCC4=CCCCC4C3CCC21C (some centres undefined)
active: [2] 22.8 µM
not listed: ATS95 | CP266 | DIV14 | P94_40 | [1] | ICS
inactive: all other assays above

CCCC(C)C1(CC)C(=O)NC(=S)NC1=O (centres undefined)
inactive: all assays above

C=C1CC2C(CC[C@]3(C)C(=O)CCC23)[C@]2(C)C=CC(=O)C=C12 (some centres undefined)
active: [2] 11.4 µM
not listed: CP260
inactive: all other assays above

CC(Cc1ccccc1)N(C)C (centres undefined)
not listed: GB4
inactive: all other assays above

O=C1CC2OCC=C3CN4CC[C@]56c7ccccc7N1C5C2[C@H]3C[C@H]46 (some centres undefined)
active: AA1029 10 µM | CP260 11.2 µM
inactive: [1] | [2] | CP247 | ICS | PC26

CC(CO)NC(=O)C1C=C2c3cccc4[nH]cc(c34)CC2N(C)C1 (centres undefined)
not listed: DIV14
inactive: all other assays above

C[C@@H](N)[C@@H](O)c1ccc(O)c(O)c1
active: [1] 28.7 µM
not listed: [2]
inactive: all other assays above

CC(C)CCC(=O)OC1CCC2C3CCC4=CC(=O)CC[C@]4(C)C3CC[C@]12C (some centres undefined)
inactive: CP194 | CP266 | CP297 | DIV14 | GB4
active: CP260 11.2 µM | ICS 7.94 µM

CN(C)[C@@H](Cc1ccccc1)c1ccccc1
active: CP247 10 µM
not listed: AA1029 | CP297 | DIV14 | GB4 | P93_24
inactive: all other assays above

O=C1CC2OCC=C3CN4CCC56c7ccccc7N1C5[C@H]2[C@H]3C[C@H]46 (some centres undefined) (tested in a mixture with another compound)
inactive: [1] | [2] | ATS95 | CP247 | CP266 | CP297 | DFO2036 | P93_24 | P94_40 | SC27B | TAB165

C[C@]12CC[C@H]3[C@@H](CC[C@@]45O[C@@H]4C(=O)C(C#N)C[C@]35C)[C@@H]1CC[C@@H]2O (some centres undefined)
inactive: [1] | [2] | CP247 | CP260 | CP266 | CP297 | DIV14 | P94_40 | PAD | PC26

C[C@]12CCC3C(CCC4=C(Cl)C(=O)CC[C@@]43C)C1CCC2O (some centres undefined)
not listed: [2]
inactive: all other assays above

CNC1=CN(O)C(c2ccccc2)=c2cc(Cl)ccc2=N1
inactive: [2]
